High-throughput results deposited in PubChem BioAssay by National Center for Advancing Translational Sciences (NCATS).
POLB inh: blocks human DNA polymerase beta activity. P06746. Pol beta primer extension/strand displacement, fluorescence kinetic. Potency, µM (titrated, usually from 114 µM), usual class: inhibitors. 340,000 tested, 1.3% active. AID 485314
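Enzyme-only controls used 10 nM Pol beta; buffer lacking enzyme served as negative control. Compound preincubated 15 min, then 50 nM substrate added; 0 and 10 min reads at room temperature.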
POLI inh: blocks human DNA polymerase iota activity; 390,000 tested, 1% active; Pol iota fluorescent replication assay, 10 min; AID 588590; Q9UNA4; Potency, µM (series often up to 115 µM), most hits filed as inhibitors
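Pol iota at 10 nM preincubated 15 min with compounds at room temperature; reaction started with fluorescent substrate, 50 nM final. Fluorescence read kinetically at 0 and 10 min; buffer-only wells as negative control.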
Pol kappa inh-1: blocks human DNA polymerase kappa activity; Q9UBT6; purified Pol kappa, fluorescent DNA synthesis assay, 10 min; Potency, µM (titrated, usually from 107 µM), actives largely listed as inhibitors; 400,000 tested, 0.53% active; AID 588579
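Pol kappa 10 nM + cpd, 15 min RT; start w/ substrate 50 nM final; fluorescence kinetic read, 0 and 10 min. Neg ctrl: buffer, no enzyme.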
GLS inh: inhibitors of human glutaminase (GLS); 410,000 tested, 0.21% active; GLS enzymatic activity, qHTS titration; Potency, µM (doses to about 45.5 µM), usual class: inhibitors; AID 624170
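Coupled fluorescence readout: glutamate oxidase/HRP/Amplex Red detect glutamate formed by hKGA from L-glutamine (1 mM solution added). Buffer 45 mM KH2PO4 pH 8.2, 0.02% Tween-20; reads at t0 and 30 min RT.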
KAT2A inh: GCN5L2 (KAT2A) acetyltransferase inhibition; Q92830; GCN5L2 HAT assay, ThioGlo1 CoA-SH fluorescence; Potency, µM (series often up to 58.9 µM), actives largely listed as inhibitors; 390,000 tested, 0.21% active; AID 504327
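GCN5L2 (20 nM) in 50mM HEPES pH 7.5, 0.1mM EDTA, 0.01% Tween-20 preincubated 15 min with compounds at room temperature. Reaction started with H3(1-25) 75uM, acetyl-CoA 70uM, ThioGlo1 50uM; CoA-thiol fluorescence (Ex340/Em540) read at 0 and 20 min.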
Pol eta inh-1: blocks human DNA polymerase eta activity; Q9Y253; recombinant Pol eta, fluorescent DNA replication assay; 390,000 tested, 1.2% active; Potency, µM (highest dose often 114 µM), actives largely listed as inhibitors
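Fluorescent replication assay: 50 nM final substrate added after a 15 min room-temperature compound preincubation with 10 nM enzyme. Signal taken at 0 min and again at 10 min.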
HEK293 viability: reduces HEK-293 cell viability in GALK counter-screen; shares compounds with Pol eta inh-1; HEK-293 viability, ATP luminescence (CellTiter-Glo), 24/48 h; Potency, µM (series often up to 46.1 µM), actives largely listed as inhibitors; 170 tested, 10% active; AID 2547
Pol kappa inh-2: Pol kappa (human) inhibition, cherry-pick confirmation | shares compounds with Pol eta inh-1 | purified Pol-kappa, fluorescent strand-displacement substrate | Potency, µM, usual class: inhibitors | 920 tested, 76% active | AID 720501
Pol eta inh-2: confirmation of human DNA polymerase eta inhibitors; Potency, µM, actives largely listed as inhibitors; shares compounds with Pol eta inh-1; AID 720502; Pol eta primer extension, TAMRA/BHQ fluorescence, 10 min; 2,600 tested, 64% active
Numbers stand for hits; – = inactive; ? = inconclusive; · = not tested or not shown. Shown are actives, neighbours in structure and some others; about 2.4% of the full set was active somewhere. The call rests on the fitted dose curve; in most records, active means well fitted curve in the direction sought with a large enough effect; inconclusive means small, poorly fitted or top-dose-only effect, or another doubt; inactive means no such curve, though single readings can be large; an effect the other way counts as inactive or inconclusive.

SMILES	POLB inh	POLI inh	Pol kappa inh-1	GLS inh	KAT2A inh	Pol eta inh-1	Pol eta inh-2	others
C[N+]1(CC(=O)c2ccc(Oc3ccccc3)cc2)CCOCC1	·	?	–	·	·	·	·
NC(=O)c1ccccc1NC(=O)/C=C/c1ccc(Cl)cc1	–	–	–	–	–	–	·
CCOC(=O)C1=C(O)/C(=C/c2ccc(-c3ccccc3C(=O)O)o2)SC1=Nc1ccc(OC)cc1	?	?	–	?	–	10µM	43
CC(=O)N(\C=C/C=C/C=C1\Sc2ccccc2C1=O)c1ccccc1	20µM	?	25.1µM	?	?	79.4µM	?	Pol kappa inh-2=75.2
O=C(/C=C/c1ccc(NC(=O)c2ccccc2-c2ccccc2C(=O)O)cc1)c1ccccc1	–	?	–	–	?	11.2µM	30.1
O=C(O)c1ccc(Nc2ncc([N+](=O)[O-])cc2[N+](=O)[O-])cc1	–	?	–	–	–	32µM	67
CC(=O)/C=C/c1ccc2c(c1)S(=O)(=O)N(C1CCCC1)[C@H]2CC(C)=O	·	?	–	·	·	·	·
CCOC(=O)C1=C(COC(=O)COc2ccccc2C=O)NC(=O)NC1C (stereo not given)	·	?	?	–	–	12.6µM	75.7
CSc1ccccc1NC(=O)c1cc2ncc(Br)cn2n1	?	–	?	–	–	45µM	?
O=C(O)c1cc(N/N=C2/CC(c3ccccc3)Oc3ccccc32)ccc1Cl (stereo not given)	40µM	?	?	?	–	20µM	60
COc1cccc(-n2c(-c3ccco3)nc3c(cnn3-c3ccccc3C)c2=O)c1	–	–	–	–	–	–	·
COc1ccc(CNC(=O)COC(=O)/C=C/c2ccco2)cc1	–	?	–	–	–	–	·
Cc1ccc2nc(SCC(=O)Nc3ccc(C(N)=O)cc3)[nH]c2c1	–	–	–	–	–	–	·
O=C(Cc1ccccc1)N/N=C/c1ccc(OC(=O)/C=C\c2ccco2)cc1	–	?	?	–	–	–	·
CCOc1ccccc1NC(=O)CCNS(=O)(=O)c1ccc(NC(C)=O)cc1	–	–	–	–	–	–	·
COc1ccc2c(c1)c(=O)oc1cc(OCC(=O)NC3CC3)ccc12	?	–	–	–	–	?	·
Cc1cc(/C=C/c2ccnc3ccccc23)ccc1N(C)C	·	–	–	·	·	·	·
COC(=O)c1cc(S(=O)(=O)N2CCOCC2)c(Cl)cc1N1CCOCC1	–	–	–	–	–	–	·
Cc1nnc(SCc2nnc(-c3cccs3)o2)n1C	–	–	–	–	–	–	·
O=C(Nc1ccc(S(=O)(=O)Nc2ncccn2)cc1)C12CC3CC(CC(Cl)(C3)C1)C2	·	?	?	–	–	18µM	30	Pol kappa inh-2=17
COc1cc(Br)cc2cc(C(=O)N3CCN(C(=O)c4ccco4)CC3)c(=O)oc12	–	31.6µM	?	–	–	79.4µM	84.9
Cc1ccccc1-c1n[nH]c(=S)n1/N=C/C=C/c1ccco1	–	7.9µM	18µM	–	–	22µM	76
COc1ccc(-n2c(C)cc(/C=C/c3nc(O)c([N+](=O)[O-])c(=O)[nH]3)c2C)cc1	–	?	50.1µM	–	–	20µM	?
CCOc1ccccc1CNS(=O)(=O)c1cnc(N)nc1	–	–	–	–	–	–	·
CCC(=O)c1ccc(CCCCCC(=O)O)s1	35µM	?	?	–	–	8.9µM	38
